According to PMC9911399, “Two distinct binding modes provide the RNA-binding protein RbFox with extraordinary sequence specificity”:
Residue numbers refer to the chain shown, from its start. Over roughly 16,000 sequences, “ka relative to ugcaugu” has its median near 0.0091; the highest 2% begin near 0.032. This is one part of a sample in which the highest values are shown more often than they occur.

T1: RBFOX1 RRM (Homo sapiens, UniProt Q9NWB1 109-208)
T1 sequence: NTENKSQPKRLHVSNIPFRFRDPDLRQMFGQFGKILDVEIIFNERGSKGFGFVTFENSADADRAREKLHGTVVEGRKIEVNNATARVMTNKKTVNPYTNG

B1: UUUCUCU (DNA:RNA)
RNA: GGGAGACCGGAAUUCAGAUUGUCCUUUCUCUUUAAAUCCCGUCGUAGCCACCA
DNA 1: CAATCTGAATTCCGGTCTCCC
DNA 2: TGGTGGCTACGACGGGATT
B2: CAUGAAC (DNA:RNA)
RNA: B1 RNA with U25C, U26A, C28G, U29A, C30A, U31C
DNA 1: CAATCTGAATTCCGGTCTCCC
DNA 2: TGGTGGCTACGACGGGATT
B3: CGAUGUC (DNA:RNA)
RNA: GGGAGACCGGAAUUCAGAUUGUCCCGAUGUCUUAAAUCCCGUCGUAGCCACCA
DNA 1: CAATCTGAATTCCGGTCTCCC
DNA 2: TGGTGGCTACGACGGGATT
B4: CGUGGUC (DNA:RNA)
RNA: B3 RNA with A27U, U28G
DNA 1: CAATCTGAATTCCGGTCTCCC
DNA 2: TGGTGGCTACGACGGGATT
B5: UCUGCGG (DNA:RNA)
RNA: B1 RNA with U26C, C28G, U29C, C30G, U31G
DNA 1: CAATCTGAATTCCGGTCTCCC
DNA 2: TGGTGGCTACGACGGGATT
B6: AAAACGU (DNA:RNA)
RNA: B3 RNA with C25A, G26A, U28A, G29C, U30G, C31U
DNA 1: CAATCTGAATTCCGGTCTCCC
DNA 2: TGGTGGCTACGACGGGATT
B7: AGUCCGC (DNA:RNA)
RNA: B3 RNA with C25A, A27U, U28C, G29C, U30G
DNA 1: CAATCTGAATTCCGGTCTCCC
DNA 2: TGGTGGCTACGACGGGATT
B8: GGAAAUG (DNA:RNA)
RNA: B3 RNA with C25G, U28A, G29A, C31G
DNA 1: CAATCTGAATTCCGGTCTCCC
DNA 2: TGGTGGCTACGACGGGATT
B9: GUGACCG (DNA:RNA)
RNA: B1 RNA with U25G, U27G, C28A, U29C, U31G
DNA 1: CAATCTGAATTCCGGTCTCCC
DNA 2: TGGTGGCTACGACGGGATT
B10: GUGAAUC (DNA:RNA)
RNA: B3 RNA with C25G, G26U, A27G, U28A, G29A
DNA 1: CAATCTGAATTCCGGTCTCCC
DNA 2: TGGTGGCTACGACGGGATT
B11: GCGAAUC (DNA:RNA)
RNA: B3 RNA with C25G, G26C, A27G, U28A, G29A
DNA 1: CAATCTGAATTCCGGTCTCCC
DNA 2: TGGTGGCTACGACGGGATT
B12: GUGAAUG (DNA:RNA)
RNA: B3 RNA with C25G, G26U, A27G, U28A, G29A, C31G
DNA 1: CAATCTGAATTCCGGTCTCCC
DNA 2: TGGTGGCTACGACGGGATT
B13: GCGCGAA (DNA:RNA)
RNA: B3 RNA with C25G, G26C, A27G, U28C, U30A, C31A
DNA 1: CAATCTGAATTCCGGTCTCCC
DNA 2: TGGTGGCTACGACGGGATT
B14: GUUAAUG (DNA:RNA)
RNA: B1 RNA with U25G, C28A, U29A, C30U, U31G
DNA 1: CAATCTGAATTCCGGTCTCCC
DNA 2: TGGTGGCTACGACGGGATT
B15: GGGAAUG (DNA:RNA)
RNA: B3 RNA with C25G, A27G, U28A, G29A, C31G
DNA 1: CAATCTGAATTCCGGTCTCCC
DNA 2: TGGTGGCTACGACGGGATT
B16: GAGAUUG (DNA:RNA)
RNA: B3 RNA with C25G, G26A, A27G, U28A, G29U, C31G
DNA 1: CAATCTGAATTCCGGTCTCCC
DNA 2: TGGTGGCTACGACGGGATT
B17: GCGAAUG (DNA:RNA)
RNA: B3 RNA with C25G, G26C, A27G, U28A, G29A, C31G
DNA 1: CAATCTGAATTCCGGTCTCCC
DNA 2: TGGTGGCTACGACGGGATT
B18: GAGACCG (DNA:RNA)
RNA: B1 RNA with U25G, U26A, U27G, C28A, U29C, U31G
DNA 1: CAATCTGAATTCCGGTCTCCC
DNA 2: TGGTGGCTACGACGGGATT
B19: GAGAAUG (DNA:RNA)
RNA: B3 RNA with C25G, G26A, A27G, U28A, G29A, C31G
DNA 1: CAATCTGAATTCCGGTCTCCC
DNA 2: TGGTGGCTACGACGGGATT

biological target: T1, RBFOX1 RRM; test: EMSA; HiTS-Eq, 1 nM pool, 10 min; buffer printed only for the single-RNA assays: 10 mM Tris pH 7.5, 150 mM NaCl, 3.4 mM EDTA, 0.001% NP-40, 30 C; details: tags: His6 N-terminal (pET28a); label: 5' 32P
Summary of the method: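 Relative association constants, normalised to the cognate motif, were derived by comparing read counts of each RNA species with those of the control reaction. The RNA sequenced was the free fraction, separated by 8% native PAGE after a 10 min equilibration in 50 µL of 1 nM 5′-radiolabelled RNA (7 randomized nucleotides) with increasing concentrations of purified wild-type or mutant RbFox RRM.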

Binder | binding signal
B1 | 0.0126 KA relative to UGCAUGU
B2 | 0.00509 KA relative to UGCAUGU
B3 | 0.0174 KA relative to UGCAUGU
B4 | 0.017 KA relative to UGCAUGU
B5 | 0.0178 KA relative to UGCAUGU
B6 | 0.000755 KA relative to UGCAUGU
B7 | 0.0128 KA relative to UGCAUGU
B8 | 0.0124 KA relative to UGCAUGU
B9 | 0.0167 KA relative to UGCAUGU
B10 | 0.0142 KA relative to UGCAUGU
B11 | 0.0124 KA relative to UGCAUGU
B12 | 0.0355 KA relative to UGCAUGU
B13 | 0.0104 KA relative to UGCAUGU
B14 | 0.0118 KA relative to UGCAUGU
B15 | 0.0951 KA relative to UGCAUGU
B16 | 0.019 KA relative to UGCAUGU
B17 | 0.0369 KA relative to UGCAUGU
B18 | 0.00974 KA relative to UGCAUGU
B19 | 0.0321 KA relative to UGCAUGU
